The record followed here is PubChem BioAssay (NCI).

The structures appear in SMILES notation. Compounds without any hit were thinned out: in the full panel of roughly 79,000, 15% have a hit. Values without a mark were called inactive. Activity calls are given as the source filed them. Cut-off read from the data, not from the text of the source: active = growth inhibition above about 70%; inactive = the rest.

Assay [1] in a line: NCI Yeast Anticancer Drug Screen. Data for the rad50 strain (AID 155).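 Note: 0% = growth of vehicle-only cultures of the same strain.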 As to conditions: S. cerevisiae rad50 strain growth inhibition, active compounds read high. In a few lines: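 Yeast carrying a defined DNA repair defect were exposed to test compounds, and growth was compared with vehicle-treated controls to give percent inhibition.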
A short description of assay [2]: NCI Yeast Anticancer Drug Screen. Data for the mec2-1 strain (AID 157). Conditions: S. cerevisiae mec2-1 strain, active compounds read high. The procedure, abridged:
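mec2-1 yeast strain, carrying an alteration in DNA damage repair or cell cycle control, was exposed to compounds; growth inhibition was measured relative to vehicle-treated controls.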

Assay [3] in a line: NCI Yeast Anticancer Drug Screen. Data for the sgs1 mgt1 strain (AID 161).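 Note: 0% = growth of cultures given vehicle only.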 As to conditions: S. cerevisiae sgs1 mgt1 strain, active compounds read high. In a few lines: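 Growth of a repair-deficient yeast mutant was monitored after compound treatment and expressed as inhibition relative to vehicle-treated cultures.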
Assay [4] in a line: NCI Yeast Anticancer Drug Screen. Data for the cln2 rad14 strain (AID 165).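 Note: 0% = growth equal to vehicle treated cultures.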 As to conditions: S. cerevisiae cln2 rad14 strain, active compounds read high. The procedure, abridged:
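Yeast carrying cln2 and rad14 alterations (cell cycle control and DNA damage repair) were exposed to compounds. Growth inhibition was measured against vehicle-treated controls.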

A short description of assay [5]: NCI Yeast Anticancer Drug Screen. Data for the bub3 strain (AID 167). Conditions: S. cerevisiae bub3 mutant strain, active compounds read high. The procedure, abridged:
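Compounds were applied to a genetically altered yeast strain carrying a cell-cycle control defect. Growth inhibition was scored against vehicle-treated controls.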

The nature of assay [6]: NCI Yeast Anticancer Drug Screen. Data for the mlh1 rad18 strain (AID 175). Conditions: S. cerevisiae mlh1 rad18 strain growth inhibition, active compounds read high. In a few lines: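 Growth inhibition of the yeast strain was measured after compound exposure and expressed relative to vehicle-treated controls. The strain carries defined defects in DNA damage repair.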
The mark [7] stands for this setting: at 5.0 µM (retest, dose inferred, filed as 0.5).
[8] abbreviates: at 50.0 µM (retest, dose inferred, filed as 5.0).

Consider `COc1cccc2c1C(=O)c1c(O)c(COC3CC(N)C(O)C(C)O3)cc(O)c1C2=O` (stereo not given), for which the growth inhibition in assay [1] (setting [7]) is 14%; in assay [1] (setting [8]) it was 89% (active); in assay [1] (at 50.0 µM), 96.7% (active); in assay [2] (setting [7]), 14%; in assay [2] (setting [8]), 96% (active); in assay [2] (at 50.0 µM), 73% (active). For the same compound, the growth inhibition in assay [3] (setting [7]) was 13%; in assay [3] (setting [8]) it was 80% (active); in assay [3] (at 50.0 µM), 99.3% (active); in assay [4] (setting [7]), 3%; in assay [4] (setting [8]), 42%; in assay [4] (at 50.0 µM) it was 50.6%. The growth inhibition is 7% in assay [5] (setting [7]); 40% in assay [5] (setting [8]); 98% (active) in assay [5] (at 50.0 µM); 12% in assay [6] (setting [7]); 53% in assay [6] (setting [8]); 98.3% (active) in assay [6] (at 50.0 µM).
In the case of `O=C(/C=C/C(=O)c1ccc(O)cc1)c1ccccc1`, the growth inhibition in assay [1] (setting [7]) was -1%; in assay [1] (setting [8]), 89% (active); in assay [1] (at 50.0 µM) it was 12.4%; in assay [2] (setting [7]), -1%; in assay [2] (setting [8]), 85% (active); in assay [2] (at 50.0 µM), 26.6%. In addition, the growth inhibition in assay [3] (setting [7]) was -3%; in assay [3] (setting [8]), 82% (active); in assay [3] (at 50.0 µM), 30.8%; in assay [4] (setting [7]), 3%; in assay [4] (setting [8]), 90% (active); in assay [4] (at 50.0 µM) it was 24.6%. In addition, the growth inhibition was -6% in assay [5] (setting [7]); 87% (active) in assay [5] (setting [8]); 38.6% in assay [5] (at 50.0 µM); -1% in assay [6] (setting [7]); 94% (active) in assay [6] (setting [8]); 24.7% in assay [6] (at 50.0 µM).
With `CCOc1ccc2c(c1)[n+]([O-])c(-c1ccc(Cl)cc1)c(N)[n+]2[O-]`, the growth inhibition in assay [1] (setting [7]) is 24%; in assay [1] (setting [8]), 99% (active); in assay [1] (at 50.0 µM), 99.2% (active); in assay [2] (setting [7]), 23%; in assay [2] (setting [8]), 99% (active); in assay [2] (at 50.0 µM) it was 98.2% (active). The growth inhibition in assay [3] (setting [7]) is 50%; in assay [3] (setting [8]) it was 100% (active); in assay [3] (at 50.0 µM), 99.3% (active); in assay [4] (setting [7]), 34%; in assay [4] (setting [8]), 98% (active); in assay [4] (at 50.0 µM), 98.8% (active). Further, the growth inhibition was 63% in assay [5] (setting [7]); 99% (active) in assay [5] (setting [8]); 99.2% (active) in assay [5] (at 50.0 µM); 68% in assay [6] (setting [7]); 99% (active) in assay [6] (setting [8]); 98.8% (active) in assay [6] (at 50.0 µM).
Turning to `O=C(OCC1OC(c2nn[nH]n2)C(OC(=O)c2ccccc2)C1OC(=O)c1ccccc1)c1ccccc1` (stereo not given), the growth inhibition in assay [1] (setting [7]) was 17%; in assay [1] (setting [8]), 61%; in assay [1] (at 50.0 µM), 19%; in assay [2] (setting [7]), 4%; in assay [2] (setting [8]) it was 56%; in assay [2] (at 50.0 µM), 30.4%. For the same compound, the growth inhibition was 19% in assay [3] (setting [7]); 80% (active) in assay [3] (setting [8]); 43.8% in assay [3] (at 50.0 µM); 25% in assay [4] (setting [7]); 70% (active) in assay [4] (setting [8]); 45.9% in assay [4] (at 50.0 µM). Moreover, the growth inhibition in assay [5] (setting [7]) was 17%; in assay [5] (setting [8]), 80% (active); in assay [5] (at 50.0 µM) it was 66%; in assay [6] (setting [7]) it was 36%; in assay [6] (setting [8]), 66%; in assay [6] (at 50.0 µM), -33.6%.
As to `S=c1nc(N2CCCCC2)ss1`, the growth inhibition is 41% in assay [1] (setting [7]); 94% (active) in assay [1] (setting [8]); 95.2% (active) in assay [1] (at 50.0 µM); 1% in assay [2] (setting [7]); 75% (active) in assay [2] (setting [8]); 66% in assay [2] (at 50.0 µM). The growth inhibition in assay [3] (setting [7]) was 18%; in assay [3] (setting [8]) it was 93% (active); in assay [3] (at 50.0 µM), 97.2% (active); in assay [4] (setting [7]), 17%; in assay [4] (setting [8]), 70% (active); in assay [4] (at 50.0 µM) it was 57.9%. Further, the growth inhibition in assay [6] (setting [7]) is 24%; in assay [6] (setting [8]) it was 94% (active); in assay [6] (at 50.0 µM), 97.2% (active).
As to `O=S1(=O)CS(=O)(=O)OCCCO1`, the growth inhibition in assay [1] (setting [7]) was 10%; in assay [1] (setting [8]), 10%; in assay [1] (at 50.0 µM) it was -15.7%; in assay [2] (setting [7]) it was 8%; in assay [2] (setting [8]) it was 8%; in assay [2] (at 50.0 µM) it was -32.8%. In addition, the growth inhibition is 12% in assay [4] (setting [7]); 9% in assay [4] (setting [8]); -9.45% in assay [4] (at 50.0 µM); 7% in assay [5] (setting [7]); 7% in assay [5] (setting [8]); -30.1% in assay [5] (at 50.0 µM). The growth inhibition in assay [6] (setting [7]) is 11%; in assay [6] (setting [8]) it was 16%; in assay [6] (at 50.0 µM), -59.5%.
`C[N+](C)([O-])CCOc1cc2c(c3ccccc13)-c1ccccc1C2=O`: the growth inhibition is 1% in assay [1] (setting [7]); 63% in assay [1] (setting [8]); 83.8% (active) in assay [1] (at 50.0 µM); -1% in assay [2] (setting [7]); 7% in assay [2] (setting [8]); -4.3% in assay [2] (at 50.0 µM). Further, the growth inhibition is -4% in assay [3] (setting [7]); 19% in assay [3] (setting [8]); -8.2% in assay [3] (at 50.0 µM); -5% in assay [4] (setting [7]); 5% in assay [4] (setting [8]); 13% in assay [4] (at 50.0 µM). Also, the growth inhibition was -5% in assay [5] (setting [7]); 4% in assay [5] (setting [8]); 0.15% in assay [5] (at 50.0 µM); 1% in assay [6] (setting [7]); 13% in assay [6] (setting [8]); 16.9% in assay [6] (at 50.0 µM).
Consider `CCOC(=O)/C(=C\c1ccc(-c2ccccc2)cc1)C(C)=O`, for which the growth inhibition in assay [1] (setting [7]) is 0%; in assay [1] (setting [8]), 93% (active); in assay [1] (at 50.0 µM), 67.1%; in assay [2] (setting [7]) it was -27%; in assay [2] (setting [8]) it was 95% (active); in assay [2] (at 50.0 µM) it was 73.5% (active). In addition, the growth inhibition in assay [3] (setting [7]) is 21%; in assay [3] (setting [8]), 92% (active); in assay [3] (at 50.0 µM) it was 81.2% (active); in assay [4] (setting [7]), 1%; in assay [4] (setting [8]) it was 85% (active); in assay [4] (at 50.0 µM) it was 45.5%. The growth inhibition in assay [6] (setting [7]) is -27%; in assay [6] (setting [8]) it was 94% (active); in assay [6] (at 50.0 µM), 76.6% (active).
Regarding `Cc1c[n+](=O)c2ccccc2n1[O-]`, the growth inhibition was -21% in assay [1] (setting [7]); 10% in assay [1] (setting [8]); 2.6% in assay [1] (at 50.0 µM); -14% in assay [2] (setting [7]); -16% in assay [2] (setting [8]); -16.6% in assay [2] (at 50.0 µM). Moreover, the growth inhibition in assay [3] (setting [7]) is -9%; in assay [3] (setting [8]), -7%; in assay [3] (at 50.0 µM), -20.4%; in assay [5] (setting [7]) it was 13%; in assay [5] (setting [8]) it was -11%; in assay [5] (at 50.0 µM) it was -10.6%. Moreover, the growth inhibition in assay [6] (setting [7]) is -11%; in assay [6] (setting [8]), -6%; in assay [6] (at 50.0 µM), -0.1%.
For the compound `Cc1ccc(/C=C/C(=O)c2cc(CN(C)C)c(O)c(CN(C)C)c2)cc1`, the growth inhibition in assay [1] (setting [7]) was 1%; in assay [1] (setting [8]), 5%; in assay [1] (at 50.0 µM), 41.9%; in assay [2] (setting [7]), 0%; in assay [2] (setting [8]), 25%; in assay [2] (at 50.0 µM), -1.25%. Further, the growth inhibition in assay [3] (setting [7]) was -1%; in assay [3] (setting [8]), 11%; in assay [3] (at 50.0 µM) it was -9.5%; in assay [4] (setting [7]), 4%; in assay [4] (setting [8]), -4%; in assay [4] (at 50.0 µM), 55.6%. Also, the values for the growth inhibition in assay [6] (setting [7]), in assay [6] (setting [8]) and in assay [6] (at 50.0 µM) were -2%, 23% and 1.4%, respectively.
Consider `O=C(/C=C/c1ccccc1)C1(c2ccccc2)CC1`, for which the growth inhibition in assay [1] (setting [7]) is -125%; in assay [1] (setting [8]) it was -56%; in assay [1] (at 50.0 µM) it was 79.8% (active); in assay [2] (setting [7]), -51%; in assay [2] (setting [8]), -42%; in assay [2] (at 50.0 µM) it was 60.9%. The growth inhibition in assay [3] (setting [7]) was -53%; in assay [3] (setting [8]), -2%; in assay [3] (at 50.0 µM) it was 68.9%; in assay [4] (setting [7]) it was -55%; in assay [4] (setting [8]) it was -34%; in assay [4] (at 50.0 µM) it was -21.4%. Further, the growth inhibition in assay [6] (setting [7]) is -115%; in assay [6] (setting [8]), -93%; in assay [6] (at 50.0 µM), 66.5%.
